# Cycloheximide cs: counter-screen for Shiga toxin inhibitors: cycloheximide protein synthesis inhibition | max response, % | cell reporter, cycloheximide protein synthesis inhibition counterscreen | 300,000 tested, 12% active; in the data active = max response mostly above about 13%, no sharp cut-off; inactive = mostly below about 14%; note: read at 38.3 µM for the half of the compounds with a filed dose; 0% is about no effect
# Shiga toxin inh: blocks Shiga toxin action in Vero cells; Vero cells, Shiga toxin protein synthesis inhibition reporter; inhibition, % at 38.7 µM; 290,000 tested, 9.2% active; in the data active = inhibition mostly above about 28%, no sharp cut-off; inactive = mostly below about 43%; note: 0% is about no effect
# LASV entry inh: inhibitors of Lassa virus binding or cell entry; Lassa virus pseudotype entry inhibition, cell reporter; Potency, µM (doses to about 37.9 µM), without a hit: at the highest dose activity change, negative = inhibition, usual class: inhibitors; 300,000 tested, 1.2% active; AID 540256; calls by dose curve; tested in HEK293 cells; note: potency is the fitted concentration of half-maximal effect; % is set by controls: 0 for no effect and ±100 for the full control effect; nearly all actives have a fitted effect of over 50% in size
# MARV entry inh: blocks Marburg virus binding to or entry into cells; 300,000 tested, 1.8% active; Marburg virus pseudotyped entry inhibition, cell reporter; Potency, µM (doses to about 37.8 µM), without a hit: at the top dose activity change, negative = inhibition, usual class: inhibitors; calls by dose curve; tested in HEK293 cells; note: potency is the fitted concentration of half-maximal effect; % is set by controls: 0 for no effect and ±100 for the full control effect
# AMA1 RON2 block: AMA1-RON2 (P. falciparum) interaction inhibition; AlphaScreen AMA1-biotinylated RON2 peptide binding; Potency, µM (highest dose often 58.2 µM), inactives show at the top dose activity change, negative = inhibition, most hits filed as inhibitors; 360,000 tested, 0.2% active; AID 720542; active = well fitted inhibition curve with a large enough effect; inconclusive = small, poorly fitted or top-dose-only effect; inactive = no such curve, though single readings can be large or run the other way;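 note: potency is the fitted concentration of half-maximal effect; 0% = vehicle wells and -100% = peptide control; nearly all actives have a fitted effect of over 45% in size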
#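 AMA1 (3D7) with his tag at 25 nM final met compounds first, then biotinylated RON2 peptide at 25 nM; detection used donor plus acceptor beads, 10 µg/mL apiece, read by AlphaScreen after 30 min at room temperature.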
# Active calls of the source: *; ? = inconclusive; . = not tested or not shown; [ ] = dose if it differs, or a comment. This excerpt belongs to a sample that is enriched for hits.
SMILES,Cycloheximide cs,Shiga toxin inh,LASV entry inh,MARV entry inh,AMA1 RON2 block
COc1ccc2nc(/C=N/NC(=O)CCCCCNC(=O)OC(C)(C)C)ccc2c1,41*,138,-16%,?,-7%
Clc1ccc(N2N=C(c3cccs3)CC2c2ccco2)cc1 (stereo unspecified),37*,7,20%,-3%[46.1 µM],183%
O=C(NNC1=NS(=O)(=O)c2ccccc21)c1ccc([N+](=O)[O-])cc1,-2,-24,7.9µM*,?,15%
O=C(N1CCOCC1)N1CCN(c2nc(-c3ccccc3)cs2)CC1,30*,60,5%,-13%,-9%
COc1ccc(CNc2ccc(C)cc2)cc1Br,23*,43*,1%,-7%,-9%
Cc1cc(C(=O)N/N=C/c2ccc(Br)o2)n[nH]1,11,31,.,.,15%
COC(=O)c1cc2sccc2n1Cc1ccc(F)cc1Cl,.,.,.,-5%[46.1 µM],.
O=C(Nc1ccccc1)NC1CCCCCCC1,.,.,3%,?,-23%
COc1cccc(/C=N/NC(=O)c2c(C)nc3ccc(Cl)cn23)c1O,-1,6,?,1µM*,-12%
Cc1cccc(C)c1OCC(O)Cn1c2ccccc2c2ccccc21 (stereo unspecified),-5,-6,2%,?,-15%
COc1cccc(CSc2nc3n(n2)C(c2cccc(F)c2)C(C(=O)Nc2ccccc2C)=C(C)N3)c1 (stereo unspecified),.,.,39%[46.1 µM],.,.
COC(=O)Cn1cnc2c(cnn2-c2ccc(OC)cc2)c1=O,23*,42,12%[46.1 µM],9%[46.1 µM],-2%
O=C(N/N=C/c1ccccc1)c1ccc(-c2ccccc2)cc1,7,.,.,.,-3%
CC(c1ccccc1)c1nnc(NC(=O)Nc2ccccc2)s1 (stereo unspecified),2,0,?,?,-2%
COc1ccc2c(c1)c(CC(=O)Nc1nnc(C3CC3)s1)c(C)n2C(=O)c1ccc(Cl)cc1,8,-7,?,3.2µM*,26%
O=c1oc2ccccc2cc1-c1nc2c(s1)CCc1ccccc1-2,21*,63,0%,5%,141%
O=C(/C=C/c1cccs1)NCc1ccc2c(c1)OCO2,37*,34*,?,12%,-11%
N#Cc1ccccc1OCC(=O)Nc1nnc(C2CC2)s1,.,.,.,.,-3%
c1ccc2c(c1)nc(-c1ccncc1)n2CCNc1nc(CN2CCCCC2)cs1,-4,12,.,.,-3%
Oc1ccc(/C=N/Nc2cc(N3CCCC3)nc(N3CCCC3)n2)cc1,3,12,-26%,?,7%
Cc1cccc(/C(N)=N/OC(=O)c2ccncc2)c1,46*,68*,?,-27%[46.1 µM],25%
COc1cc(SC)ccc1C(=O)NCCc1c[nH]c2ccccc12,27*,59,?,?,?
Cc1ccc(C)c(NC(=O)COC(=O)c2cccc(S(=O)(=O)N3CCCC3)c2)c1,.,.,.,.,-1%
CCC(C)NC(=O)c1ccc2c(SCC(=O)O)c3c(nc2c1)CCCC3 (stereo unspecified),-5,16,0%,23%,11%
COC(=O)c1ccc(OS(=O)(=O)N(C)C)cc1,54*,99*,.,.,6%
SMILES,Cycloheximide cs,Shiga toxin inh,LASV entry inh,MARV entry inh,AMA1 RON2 block
Cn1cc(/C=C2\SC(=S)N(N3CCOCC3)C2=O)c2ccccc21,-1,-16,-10%[46.1 µM],16%[46.1 µM],-2%
O=C(N/N=C/c1ccc([N+](=O)[O-])s1)c1ccncc1,9,5,30%[46.1 µM],?,43%
CCN(C(=O)CCNC(=O)Cn1cnc2ccccc2c1=O)c1ccccc1F,4,-10,-11%,9%[46.1 µM],13%
CCC(CC)C(=O)Nc1cc(C(=O)NCCc2ccccc2)ccc1Cl,33*,16,-25%,4%,3%
O=C(NCCCn1ccnc1)c1ccc(Br)o1,-3,18,6%,-1%,-9%
O=C(c1cc(-c2ccccc2)on1)N1CCCC1,30*,149*,?,?,-7%
O=S1(=O)c2cccc3cccc(c23)N1CCCN1CCN(c2ccc(F)cc2)CC1,5,-9,.,.,.
CCN(CC)C(=S)SCC(=O)c1ccccc1,62*,68*,?,?,10%
COc1ccccc1N1CCN(C(=O)CSc2ccccc2)CC1,27*,65*,-3%,-5%,-4%
COc1ccc(-c2cc(=Nc3ccc(C)cc3)c3ccccc3o2)cc1,1,4,?,?,-5%
COC(=O)C1=CN(Cc2ccc(C)cc2)C=C(C(=O)OC)C1c1cc(OC)c(OC)c(OC)c1,0,-8,.,.,46%
O=C(CSc1ncn[nH]1)Nc1nc(-c2ccccc2)cs1,11,28,-13%,-23%,61%
O=C(CCc1nnc2n(Cc3ccc(Cl)cc3)c(=O)c3ccccc3n12)NCCN1CCCC1,-3,-2,?,10µM*,-1%
CCOc1ccc2nc(NC(=O)CN3C(=O)NC4(CCCC4)C3=O)sc2c1,.,.,16%,0%,-13%
O=C(Nc1ccc(C(=O)O)cc1)/C(=C\c1ccc2c(c1)OCO2)NC(=O)c1ccccc1,-2,8,-5%,3%,2%
CCC(C)c1ccccc1NC(=O)c1cc2cccc([N+](=O)[O-])c2[nH]1 (stereo unspecified),39*,32,?,?,-14%
CCOC(=O)C1CCN(Cc2cc(Cl)c3ccccc3c2O)CC1,12*,47,-3%[46.1 µM],?,-14%
C=COC(=O)CSc1nc(-c2cccs2)ccc1C#N,31*,38,3%,?,27%
COc1ccc(OCCn2c(C)nc3ccccc32)cc1,.,.,.,.,14%
Cc1nc(SCCOc2ccc(F)cc2)c2ccccc2n1,25*,79*,4%,9%,2%
O=C(COC(=O)Cc1ccc(-c2ccccc2)cc1)NCc1ccc(F)cc1,15*,11,?,8%,11%
O=C(NC1CCOCC1)C1CCC(=O)N(CCc2ccc(Cl)cc2)C1 (stereo unspecified),-1,-5,.,.,-5%
C[C@H](CO)N1C[C@H](C)[C@@H](CN(C)C(=O)c2cnccn2)Oc2cc(C#CCC3CCCC3)ccc2S1(=O)=O,.,.,.,.,-22%
Cc1ccc(N2C(=O)c3ccc(C(=O)N4CCOCC4)cc3C2=O)cc1C,-1,15,-1%,3%,-13%
Cc1cc(C)c(C)c(OCC(=O)NCC2CCCO2)c1 (stereo unspecified),2,-4,8%,-5%,-9%
SMILES,Cycloheximide cs,Shiga toxin inh,LASV entry inh,MARV entry inh,AMA1 RON2 block
CCN(CC)S(=O)(=O)c1cc(NC(=O)c2ccc(Br)s2)ccc1C,64*,77*,?,?,-13%
COc1ccccc1-c1nc(-c2cccc(C)c2)no1,46*,122*,?,?,42%
O=C(CSc1nccn1Cc1ccco1)Nc1ccc(F)cc1,20,27,7%,?,-3%
Cn1c(C(=O)N2CCCC(C(=O)NCCCSC3CCCCC3)C2)cc2sccc21 (stereo unspecified),-4,-3,13µM*,?,-21%
Cc1ccc(S(=O)(=O)CC(=O)c2ccc3c(c2)OCCO3)cc1,45*,82*,10%[46.1 µM],21%[46.1 µM],1%
O=C(Nc1nc(-c2ccc(Br)cc2)cs1)c1cccnc1,-3,-9,-2%,-27%[46.1 µM],9%
O=C(Cc1cccs1)NCc1cccc(F)c1,27,41*,.,.,-7%
